# Changes are numbered by the printed parent chain; changes in the protein carry UniProt numbers. Whole data set: some 16,000 sequences, median “ka relative to ugcaugu” near 0.096, cut for the highest 2% near 0.35. Shown is part of a subset that was picked to be rich in the highest values.
# T1: RBFOX1 RRM RbFoxmut (Fox-RRM*) (Homo sapiens, UniProt Q9NWB1 109-208, R118D;E147R;N151S;E152T)
# T1 sequence: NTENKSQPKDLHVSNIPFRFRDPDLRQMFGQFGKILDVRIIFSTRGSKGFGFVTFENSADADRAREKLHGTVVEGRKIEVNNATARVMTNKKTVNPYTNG
# B1: GUAACCG (DNA:RNA)
# RNA: GGGAGACCGGAAUUCAGAUUGUCCGUAACCGUUAAAUCCCGUCGUAGCCACCA
# DNA 1: CAATCTGAATTCCGGTCTCCC
# DNA 2: TGGTGGCTACGACGGGATT
# B2: UGAUCUC (DNA:RNA)
# RNA: B1 RNA with G25U, U26G, A28U, C30U, G31C
# DNA 1: CAATCTGAATTCCGGTCTCCC
# DNA 2: TGGTGGCTACGACGGGATT
# B3: UGCUGAG (DNA:RNA)
# RNA: B1 RNA with G25U, U26G, A27C, A28U, C29G, C30A
# DNA 1: CAATCTGAATTCCGGTCTCCC
# DNA 2: TGGTGGCTACGACGGGATT
# B4: GAUGUUU (DNA:RNA)
# RNA: B1 RNA with U26A, A27U, A28G, C29U, C30U, G31U
# DNA 1: CAATCTGAATTCCGGTCTCCC
# DNA 2: TGGTGGCTACGACGGGATT
# B5: CGAAAUG (DNA:RNA)
# RNA: B1 RNA with G25C, U26G, C29A, C30U
# DNA 1: CAATCTGAATTCCGGTCTCCC
# DNA 2: TGGTGGCTACGACGGGATT
# B6: CGAAUGU (DNA:RNA)
# RNA: B1 RNA with G25C, U26G, C29U, C30G, G31U
# DNA 1: CAATCTGAATTCCGGTCTCCC
# DNA 2: TGGTGGCTACGACGGGATT
# B7: GAAUGUU (DNA:RNA)
# RNA: B1 RNA with U26A, A28U, C29G, C30U, G31U
# DNA 1: CAATCTGAATTCCGGTCTCCC
# DNA 2: TGGTGGCTACGACGGGATT
# B8: CGAAUUG (DNA:RNA)
# RNA: B1 RNA with G25C, U26G, C29U, C30U
# DNA 1: CAATCTGAATTCCGGTCTCCC
# DNA 2: TGGTGGCTACGACGGGATT
# B9: CGUCGUU (DNA:RNA)
# RNA: GGGAGACCGGAAUUCAGAUUGUCCCGUCGUUUUAAAUCCCGUCGUAGCCACCA
# DNA 1: CAATCTGAATTCCGGTCTCCC
# DNA 2: TGGTGGCTACGACGGGATT
# B10: CCCCGAA (DNA:RNA)
# RNA: B9 RNA with G26C, U27C, U30A, U31A
# DNA 1: CAATCTGAATTCCGGTCTCCC
# DNA 2: TGGTGGCTACGACGGGATT
# B11: CGAUUGU (DNA:RNA)
# RNA: B9 RNA with U27A, C28U, G29U, U30G
# DNA 1: CAATCTGAATTCCGGTCTCCC
# DNA 2: TGGTGGCTACGACGGGATT
# B12: GUAAUGU (DNA:RNA)
# RNA: B1 RNA with C29U, C30G, G31U
# DNA 1: CAATCTGAATTCCGGTCTCCC
# DNA 2: TGGTGGCTACGACGGGATT
# B13: GAAAUGU (DNA:RNA)
# RNA: B1 RNA with U26A, C29U, C30G, G31U
# DNA 1: CAATCTGAATTCCGGTCTCCC
# DNA 2: TGGTGGCTACGACGGGATT
# B14: GGAAUGU (DNA:RNA)
# RNA: B1 RNA with U26G, C29U, C30G, G31U
# DNA 1: CAATCTGAATTCCGGTCTCCC
# DNA 2: TGGTGGCTACGACGGGATT
# B15: CCGAAUG (DNA:RNA)
# RNA: B9 RNA with G26C, U27G, C28A, G29A, U31G
# DNA 1: CAATCTGAATTCCGGTCTCCC
# DNA 2: TGGTGGCTACGACGGGATT
# B16: CACAGAG (DNA:RNA)
# RNA: B9 RNA with G26A, U27C, C28A, U30A, U31G
# DNA 1: CAATCTGAATTCCGGTCTCCC
# DNA 2: TGGTGGCTACGACGGGATT
# B17: ACGGAAU (DNA:RNA)
# RNA: B9 RNA with C25A, G26C, U27G, C28G, G29A, U30A
# DNA 1: CAATCTGAATTCCGGTCTCCC
# DNA 2: TGGTGGCTACGACGGGATT
# B18: AUGUUAC (DNA:RNA)
# RNA: B1 RNA with G25A, A27G, A28U, C29U, C30A, G31C
# DNA 1: CAATCTGAATTCCGGTCTCCC
# DNA 2: TGGTGGCTACGACGGGATT
# B19: CGGGGCG (DNA:RNA)
# RNA: B9 RNA with U27G, C28G, U30C, U31G
# DNA 1: CAATCTGAATTCCGGTCTCCC
# DNA 2: TGGTGGCTACGACGGGATT
# B20: AAGAUUG (DNA:RNA)
# RNA: B1 RNA with G25A, U26A, A27G, C29U, C30U
# DNA 1: CAATCTGAATTCCGGTCTCCC
# DNA 2: TGGTGGCTACGACGGGATT
# B21: GAGUAUC (DNA:RNA)
# RNA: B9 RNA with C25G, G26A, U27G, C28U, G29A, U31C
# DNA 1: CAATCTGAATTCCGGTCTCCC
# DNA 2: TGGTGGCTACGACGGGATT
# B22: GAGAGUA (DNA:RNA)
# RNA: B9 RNA with C25G, G26A, U27G, C28A, U31A
# DNA 1: CAATCTGAATTCCGGTCTCCC
# DNA 2: TGGTGGCTACGACGGGATT
# B23: AGAAUGU (DNA:RNA)
# RNA: B9 RNA with C25A, U27A, C28A, G29U, U30G
# DNA 1: CAATCTGAATTCCGGTCTCCC
# DNA 2: TGGTGGCTACGACGGGATT
# B24: GGGAAUG (DNA:RNA)
# RNA: B1 RNA with U26G, A27G, C29A, C30U
# DNA 1: CAATCTGAATTCCGGTCTCCC
# DNA 2: TGGTGGCTACGACGGGATT
# B25: AGAAAUG (DNA:RNA)
# RNA: B1 RNA with G25A, U26G, C29A, C30U
# DNA 1: CAATCTGAATTCCGGTCTCCC
# DNA 2: TGGTGGCTACGACGGGATT
# B26: AAGAAUG (DNA:RNA)
# RNA: B1 RNA with G25A, U26A, A27G, C29A, C30U
# DNA 1: CAATCTGAATTCCGGTCTCCC
# DNA 2: TGGTGGCTACGACGGGATT
# B27: GUUAAUG (DNA:RNA)
# RNA: B1 RNA with A27U, C29A, C30U
# DNA 1: CAATCTGAATTCCGGTCTCCC
# DNA 2: TGGTGGCTACGACGGGATT
# B28: GAGUAUG (DNA:RNA)
# RNA: B1 RNA with U26A, A27G, A28U, C29A, C30U
# DNA 1: CAATCTGAATTCCGGTCTCCC
# DNA 2: TGGTGGCTACGACGGGATT
# B29: GGAAAUG (DNA:RNA)
# RNA: B1 RNA with U26G, C29A, C30U
# DNA 1: CAATCTGAATTCCGGTCTCCC
# DNA 2: TGGTGGCTACGACGGGATT
# B30: AAGAGAA (DNA:RNA)
# RNA: B9 RNA with C25A, G26A, U27G, C28A, U30A, U31A
# DNA 1: CAATCTGAATTCCGGTCTCCC
# DNA 2: TGGTGGCTACGACGGGATT
# B31: AGAUUGU (DNA:RNA)
# RNA: B9 RNA with C25A, U27A, C28U, G29U, U30G
# DNA 1: CAATCTGAATTCCGGTCTCCC
# DNA 2: TGGTGGCTACGACGGGATT
# Biological target: T1, RBFOX1 RRM RbFoxmut (Fox-RRM*)
# Assay: EMSA; HiTS-Eq, 1 nM pool, 10 min; buffer printed only for the single-RNA assays: 10 mM Tris pH 7.5, 150 mM NaCl, 3.4 mM EDTA, 0.001% NP-40, 30 C
# Conditions: tags: His6 N-terminal (pET28a); label: 5' 32P
# Outline: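 Purified RbFox RRM, wild type or mutant, was incubated for 10 min in 50 µL with 1 nM of a 5′-radiolabelled RNA pool carrying 7 randomized nucleotides, whose flanks were annealed to DNA oligonucleotides, over a series of increasing protein concentrations. Unbound RNA was resolved on 8% native PAGE, cut out, reverse-transcribed, barcoded by PCR and sequenced on an Illumina HiSeq 2500. Relative association constants were derived from changes in read counts for each RNA species versus the control reaction and normalised to the cognate motif.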
row,Binder,binding signal
1,B1,0.114 KA relative to UGCAUGU
2,B2,0.0775 KA relative to UGCAUGU
3,B3,0.102 KA relative to UGCAUGU
4,B4,0.125 KA relative to UGCAUGU
5,B5,0.101 KA relative to UGCAUGU
6,B6,1.07 KA relative to UGCAUGU
7,B7,0.884 KA relative to UGCAUGU
8,B8,0.141 KA relative to UGCAUGU
9,B9,0.108 KA relative to UGCAUGU
10,B10,0.136 KA relative to UGCAUGU
11,B11,0.206 KA relative to UGCAUGU
12,B12,0.154 KA relative to UGCAUGU
13,B13,0.0843 KA relative to UGCAUGU
14,B14,0.959 KA relative to UGCAUGU
15,B15,1.39 KA relative to UGCAUGU
16,B16,0.124 KA relative to UGCAUGU

row,Binder,binding signal
1,B17,0.115 KA relative to UGCAUGU
2,B18,0.161 KA relative to UGCAUGU
3,B19,0.16 KA relative to UGCAUGU
4,B20,0.223 KA relative to UGCAUGU
5,B21,0.237 KA relative to UGCAUGU
6,B22,0.143 KA relative to UGCAUGU
7,B23,0.798 KA relative to UGCAUGU
8,B24,1.15 KA relative to UGCAUGU
9,B25,0.121 KA relative to UGCAUGU
10,B26,1.07 KA relative to UGCAUGU
11,B27,0.138 KA relative to UGCAUGU
12,B28,0.795 KA relative to UGCAUGU
13,B29,0.177 KA relative to UGCAUGU
14,B30,0.115 KA relative to UGCAUGU
15,B31,0.222 KA relative to UGCAUGU

# — PMC9911399, “Two distinct binding modes provide the RNA-binding protein RbFox with extraordinary sequence specificity”
